Source: the supplement of paper PMC10849652
About 8,800 targets were measured; listed, in parts, are those with a hit and a random draw of the rest. About 0.5% of all pairs of compound and target were hits.

Experiments:
Experiment in all cases: log2 fold change, soluble protein after heating vs DMSO (PISA); higher = thermal stabilisation; K562 lysate, 10 uM; active = over 0.2 and 3.5 SD of the protein, either way, in both replicates (recomputed)
[1] = compound: C1=CC=C(C=C1)[C@H](COC2=CC3=C(C=C2)NC(=O)N3)NC(=O)C4=CC=CN(C4=O)CC5=CC(=C(C=C5)F)F
Method in brief: (§1)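 The values are log-two fold changes in thermal stability compared with solvent controls and come from duplicates. They were obtained by TMTpro 16plex LC-MS/MS, with channel sums equalised, on the supernatant after 21,000xg for 90 min. That supernatant came from crude K562 extract at 1 mg/mL protein treated with 10 μM compound for 30 min, heated for 3 min across 48°C-58°C, pooled and brought to 0.5% NP-40 at 4°C.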

[2] = compound: CC1=C(SC2=C1C(=N[C@H](C3=NN=C(N32)C)CC(=O)N)C4=CC=C(C=C4)Cl)C
Method in brief: as §1

[3] = compound: CC1=C2C(=CC=C1)N=C(N(C2=O)C3=CC=CC=C3C)CN4C=NC5=C(N=CN=C54)N
Method in brief: as §1

[4] = compound: Cc1sc2c(c1C)C(c1ccc(Cl)cc1)=N[C@@H](CC(=O)OC(C)(C)C)c1nnc(C)n1-2
Method in brief: as §1

[5] = compound: c1ccc([C@@H]2C[C@H]2NC2CCNCC2)cc1
Method in brief: as §1

Measured: log2 fold change

PPCDC (UniProt Q96CD2)
inactive: [1] -0.02 | [2] 0.034 | [3] -0.054 | [4] -0.074 | [5] -0.191

POLR2F (UniProt P61218)
inactive: [1] 0.013 | [2] -0.105 | [3] -0.163 | [4] 0.381 | [5] 0.359

PPP2R3C (UniProt Q969Q6)
inactive: [1] -0.044 | [2] 0.006 | [3] 0.042 | [4] -0.052 | [5] 0.059

PHLDB1 (UniProt Q86UU1)
inactive: [1] -0.006 | [2] 0.007 | [3] 0.054 | [4] -0.027 | [5] 0.036

PICALM (UniProt Q13492)
inactive: [1] -0.014 | [2] 0.027 | [3] 0.016 | [4] 0.005 | [5] 0.007

POLB (UniProt P06746)
inactive: [1] -0.02 | [2] -0.005 | [3] 0.028 | [4] 0.041 | [5] 0.021

PYURF (UniProt Q96I23)
Chain of UniProt Q96I23 (Q96I23 whole entry, looked up): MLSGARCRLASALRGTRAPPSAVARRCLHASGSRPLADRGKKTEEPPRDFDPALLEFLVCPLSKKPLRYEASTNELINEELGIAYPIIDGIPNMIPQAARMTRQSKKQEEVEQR
inactive: [1] 0.03 | [2] 0.048 | [3] 0.126 | [4] 0.007 | [5] -0.091

PYCR2 (UniProt Q96C36)
inactive: [1] 0.007 | [2] 0.036 | [3] 0.013 | [4] 0.004 | [5] -0.054

PTPN1 (UniProt P18031)
inactive: [1] -0.006 | [2] 0.008 | [3] 0.01 | [4] -0.026 | [5] 0.005

PPIE (UniProt Q9UNP9)
Chain of UniProt Q9UNP9 (Q9UNP9 whole entry, looked up): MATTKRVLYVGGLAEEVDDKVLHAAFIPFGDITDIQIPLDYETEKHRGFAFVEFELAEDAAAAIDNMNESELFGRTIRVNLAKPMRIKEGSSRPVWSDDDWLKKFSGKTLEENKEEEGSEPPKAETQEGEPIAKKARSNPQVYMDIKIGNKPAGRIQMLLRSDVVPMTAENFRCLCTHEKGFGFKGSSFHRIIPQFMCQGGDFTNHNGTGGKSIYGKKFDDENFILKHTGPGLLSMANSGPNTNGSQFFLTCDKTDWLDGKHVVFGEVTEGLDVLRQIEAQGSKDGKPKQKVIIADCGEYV
inactive: [1] 0.033 | [2] -0.023 | [3] 0.026 | [4] -0.04 | [5] -0.144

PTK2B (UniProt Q14289)
Chain of UniProt Q14289 (Q14289 whole entry, looked up): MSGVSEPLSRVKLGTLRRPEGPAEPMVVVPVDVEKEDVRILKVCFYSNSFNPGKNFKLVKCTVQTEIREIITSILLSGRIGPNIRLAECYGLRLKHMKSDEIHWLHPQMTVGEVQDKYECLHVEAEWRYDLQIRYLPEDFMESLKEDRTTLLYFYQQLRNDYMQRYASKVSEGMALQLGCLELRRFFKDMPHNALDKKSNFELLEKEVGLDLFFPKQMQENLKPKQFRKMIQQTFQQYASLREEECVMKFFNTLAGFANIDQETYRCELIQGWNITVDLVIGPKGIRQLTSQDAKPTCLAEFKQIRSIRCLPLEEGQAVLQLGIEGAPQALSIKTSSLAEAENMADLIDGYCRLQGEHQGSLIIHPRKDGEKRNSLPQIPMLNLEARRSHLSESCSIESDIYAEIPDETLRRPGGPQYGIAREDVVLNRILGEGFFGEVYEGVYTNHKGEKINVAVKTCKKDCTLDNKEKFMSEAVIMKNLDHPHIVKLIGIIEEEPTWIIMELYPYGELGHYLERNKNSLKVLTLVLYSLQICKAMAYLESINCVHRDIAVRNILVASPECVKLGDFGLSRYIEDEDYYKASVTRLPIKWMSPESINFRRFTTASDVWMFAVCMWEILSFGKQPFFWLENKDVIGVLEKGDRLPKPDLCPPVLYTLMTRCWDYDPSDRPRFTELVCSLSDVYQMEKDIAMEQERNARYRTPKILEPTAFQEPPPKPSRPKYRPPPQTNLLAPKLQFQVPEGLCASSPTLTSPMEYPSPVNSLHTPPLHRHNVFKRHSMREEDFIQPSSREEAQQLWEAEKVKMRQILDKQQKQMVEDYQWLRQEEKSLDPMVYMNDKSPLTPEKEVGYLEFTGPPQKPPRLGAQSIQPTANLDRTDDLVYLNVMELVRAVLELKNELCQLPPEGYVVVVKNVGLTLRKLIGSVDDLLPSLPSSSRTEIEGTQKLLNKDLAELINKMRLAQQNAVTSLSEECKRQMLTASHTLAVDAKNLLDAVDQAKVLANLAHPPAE
inactive: [1] -0.056 | [2] -0.012 | [3] -0.036 | [4] -0.009 | [5] -0.034

PSTPIP2 (UniProt Q9H939)
Chain of UniProt Q9H939 (Q9H939 whole entry, looked up): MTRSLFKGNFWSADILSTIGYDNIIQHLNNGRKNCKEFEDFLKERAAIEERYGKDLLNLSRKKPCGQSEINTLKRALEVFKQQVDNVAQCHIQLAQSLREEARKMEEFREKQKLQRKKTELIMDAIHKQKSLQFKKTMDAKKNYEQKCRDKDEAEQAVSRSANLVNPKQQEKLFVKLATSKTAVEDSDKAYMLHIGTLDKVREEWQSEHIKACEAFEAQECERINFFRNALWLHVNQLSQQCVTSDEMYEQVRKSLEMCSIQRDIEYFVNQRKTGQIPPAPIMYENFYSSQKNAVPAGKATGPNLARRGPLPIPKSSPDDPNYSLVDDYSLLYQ
inactive: [1] 0 | [2] -0.01 | [3] 0.046 | [4] 0 | [5] 0.027

PRKCD (UniProt Q05655)
inactive: [1] 0.003 | [2] 0.022 | [3] 0.028 | [4] -0.003 | [5] 0.023

PRKDC (UniProt P78527)
inactive: [1] -0.073 | [2] -0.123 | [3] -0.064 | [4] 0.028 | [5] -0.048

PFKFB2 (UniProt O60825)
inactive: [1] 0.016 | [2] 0.001 | [3] 0.03 | [4] -0.001 | [5] -0.008

QKI (UniProt Q96PU8)
inactive: [1] -0.071 | [2] -0.001 | [3] -0.023 | [4] 0.04 | [5] -0.034

PMS2 (UniProt P54278)
inactive: [1] -0.021 | [2] 0.005 | [3] 0.024 | [4] -0.031 | [5] 0.039

PPT2 isoform 3 (UniProt Q9UMR5)
inactive: [1] 0.01 | [2] -0.03 | [3] -0.046 | [4] -0.048 | [5] -0.08

PCLAF (UniProt Q15004)
Chain of UniProt Q15004 (Q15004 whole entry, looked up): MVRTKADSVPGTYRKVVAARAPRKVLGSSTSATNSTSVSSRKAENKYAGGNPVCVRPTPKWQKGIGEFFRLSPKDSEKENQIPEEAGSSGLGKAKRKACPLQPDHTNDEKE
inactive: [1] 0.053 | [2] 0.016 | [3] -0.037 | [4] -0.059 | [5] -0.039

PIKFYVE (UniProt Q9Y2I7)
inactive: [1] -0.005 | [2] 0.007 | [3] 0.016 | [4] 0.054 | [5] -0.03

PMPCA (UniProt Q10713)
inactive: [1] 0.019 | [2] 0.031 | [3] 0.028 | [4] -0.013 | [5] -0.012

PIP4K2B (UniProt P78356)
inactive: [1] -0.063 | [2] -0.078 | [3] -0.014 | [4] 0.036 | [5] -0.108

PEF1 (UniProt Q9UBV8)
Chain of UniProt Q9UBV8 (Q9UBV8 whole entry, looked up): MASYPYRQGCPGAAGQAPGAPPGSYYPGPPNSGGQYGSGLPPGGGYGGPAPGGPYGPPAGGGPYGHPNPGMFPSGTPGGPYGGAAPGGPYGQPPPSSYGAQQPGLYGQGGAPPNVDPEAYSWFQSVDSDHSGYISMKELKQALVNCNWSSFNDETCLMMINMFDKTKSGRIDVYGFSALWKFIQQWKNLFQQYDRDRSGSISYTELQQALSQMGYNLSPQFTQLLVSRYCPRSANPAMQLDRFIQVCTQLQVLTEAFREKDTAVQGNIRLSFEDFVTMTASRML
inactive: [1] 0.016 | [2] -0.039 | [3] 0.055 | [4] 0.048 | [5] -0.031

PRKD2 isoform 3 (UniProt Q9BZL6)
inactive: [1] 0.001 | [2] -0.031 | [3] 0.121 | [4] 0.02 | [5] 0.104

PHKA1 (UniProt P46020)
inactive: [1] 0.033 | [2] 0.02 | [3] 0 | [4] -0.008 | [5] 0.001

PRKACA (UniProt P17612)
inactive: [1] 0.029 | [2] 0.019 | [3] 0.008 | [4] -0.013 | [5] -0.245

PLIN2 (UniProt Q99541)
inactive: [1] -0.138 | [2] 0.015 | [3] 0.021 | [4] -0.018 | [5] 0.014

PRKACB isoform 2 (UniProt P22694)
inactive: [1] -0.042 | [2] -0.004 | [3] -0.018 | [4] -0.009 | [5] 0.019

PCYT1B (UniProt Q9Y5K3)
Chain of UniProt Q9Y5K3 (Q9Y5K3 whole entry, looked up): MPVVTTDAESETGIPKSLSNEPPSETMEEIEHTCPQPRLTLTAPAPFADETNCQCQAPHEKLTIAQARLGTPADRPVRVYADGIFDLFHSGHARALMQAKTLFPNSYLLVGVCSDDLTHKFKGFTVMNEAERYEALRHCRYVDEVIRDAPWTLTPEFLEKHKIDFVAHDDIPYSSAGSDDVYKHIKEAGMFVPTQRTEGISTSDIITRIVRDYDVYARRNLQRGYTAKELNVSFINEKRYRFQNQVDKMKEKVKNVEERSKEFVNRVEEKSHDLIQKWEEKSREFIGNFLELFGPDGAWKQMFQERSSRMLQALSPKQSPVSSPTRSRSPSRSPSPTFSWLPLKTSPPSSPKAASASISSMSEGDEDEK
inactive: [1] -0.006 | [2] 0.033 | [3] -0.01 | [4] -0.03 | [5] -0.073

PCF11 (UniProt O94913)
inactive: [1] -0.135 | [2] 0.018 | [3] 0.022 | [4] 0.008 | [5] 0.079

PIK3CG (UniProt P48736)
Chain of UniProt P48736 (P48736 whole entry, looked up): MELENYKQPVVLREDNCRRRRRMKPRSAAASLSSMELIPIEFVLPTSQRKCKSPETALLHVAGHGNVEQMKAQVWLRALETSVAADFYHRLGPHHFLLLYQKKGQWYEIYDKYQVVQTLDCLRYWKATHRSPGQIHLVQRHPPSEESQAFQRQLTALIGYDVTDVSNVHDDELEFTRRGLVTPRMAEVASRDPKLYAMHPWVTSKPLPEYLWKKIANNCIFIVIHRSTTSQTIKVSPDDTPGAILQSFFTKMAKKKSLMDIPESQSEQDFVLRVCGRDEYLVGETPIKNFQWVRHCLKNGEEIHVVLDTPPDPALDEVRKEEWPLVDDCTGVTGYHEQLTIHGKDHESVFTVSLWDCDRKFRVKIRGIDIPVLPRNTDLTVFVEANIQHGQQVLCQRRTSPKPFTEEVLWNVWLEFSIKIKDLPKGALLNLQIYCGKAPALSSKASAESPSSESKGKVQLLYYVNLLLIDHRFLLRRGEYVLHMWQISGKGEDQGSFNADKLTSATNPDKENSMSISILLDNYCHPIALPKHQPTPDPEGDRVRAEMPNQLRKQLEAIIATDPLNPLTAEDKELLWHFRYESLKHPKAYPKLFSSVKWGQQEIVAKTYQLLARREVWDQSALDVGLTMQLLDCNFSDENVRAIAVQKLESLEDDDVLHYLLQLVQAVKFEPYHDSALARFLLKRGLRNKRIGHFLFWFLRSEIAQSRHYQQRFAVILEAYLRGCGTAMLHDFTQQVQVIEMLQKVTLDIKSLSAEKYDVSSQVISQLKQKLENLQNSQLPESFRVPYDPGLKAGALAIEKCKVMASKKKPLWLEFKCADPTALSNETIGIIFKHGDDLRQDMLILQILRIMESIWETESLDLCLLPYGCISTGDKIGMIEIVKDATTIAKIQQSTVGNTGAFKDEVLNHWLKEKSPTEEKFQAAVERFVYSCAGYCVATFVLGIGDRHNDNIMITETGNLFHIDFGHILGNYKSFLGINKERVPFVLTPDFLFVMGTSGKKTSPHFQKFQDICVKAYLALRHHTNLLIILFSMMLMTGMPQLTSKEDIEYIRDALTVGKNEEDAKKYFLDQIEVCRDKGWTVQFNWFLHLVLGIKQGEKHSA
inactive: [1] -0.076 | [2] -0.065 | [3] 0.109 | [4] -0.047 | [5] -0.105

PICALM (UniProt H0YEH1)
inactive: [1] 0.018 | [2] -0.027 | [3] -0.138 | [4] 0.075 | [5] -0.303

PGPEP1 (UniProt Q9NXJ5)
inactive: [1] 0.027 | [2] -0.071 | [3] -0.013 | [4] -0.025 | [5] 0.012

PGGT1B (UniProt P53609)
Chain of UniProt P53609 (P53609 whole entry, looked up): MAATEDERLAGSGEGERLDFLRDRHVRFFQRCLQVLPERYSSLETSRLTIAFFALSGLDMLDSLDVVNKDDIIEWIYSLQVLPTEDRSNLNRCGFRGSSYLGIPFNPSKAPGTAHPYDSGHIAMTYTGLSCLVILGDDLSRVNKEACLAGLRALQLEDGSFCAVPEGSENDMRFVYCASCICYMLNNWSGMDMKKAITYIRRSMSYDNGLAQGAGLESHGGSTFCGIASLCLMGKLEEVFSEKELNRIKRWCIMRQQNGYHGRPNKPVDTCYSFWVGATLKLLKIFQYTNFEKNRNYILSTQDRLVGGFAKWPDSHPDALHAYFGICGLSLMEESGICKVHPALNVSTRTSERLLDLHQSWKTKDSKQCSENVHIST
inactive: [1] -0.055 | [2] 0.021 | [3] -0.013 | [4] -0.004 | [5] 0.064

PPP4R2 (UniProt Q9NY27)
inactive: [1] 0.019 | [2] 0.025 | [3] -0.001 | [4] -0.026 | [5] -0.009

PHOSPHO2 (UniProt Q8TCD6)
inactive: [1] -0.029 | [2] 0.02 | [3] 0.046 | [4] -0.053 | [5] 0.061

PDXDC1 (UniProt Q6P996)
Chain of UniProt Q6P996 (Q6P996 whole entry, looked up): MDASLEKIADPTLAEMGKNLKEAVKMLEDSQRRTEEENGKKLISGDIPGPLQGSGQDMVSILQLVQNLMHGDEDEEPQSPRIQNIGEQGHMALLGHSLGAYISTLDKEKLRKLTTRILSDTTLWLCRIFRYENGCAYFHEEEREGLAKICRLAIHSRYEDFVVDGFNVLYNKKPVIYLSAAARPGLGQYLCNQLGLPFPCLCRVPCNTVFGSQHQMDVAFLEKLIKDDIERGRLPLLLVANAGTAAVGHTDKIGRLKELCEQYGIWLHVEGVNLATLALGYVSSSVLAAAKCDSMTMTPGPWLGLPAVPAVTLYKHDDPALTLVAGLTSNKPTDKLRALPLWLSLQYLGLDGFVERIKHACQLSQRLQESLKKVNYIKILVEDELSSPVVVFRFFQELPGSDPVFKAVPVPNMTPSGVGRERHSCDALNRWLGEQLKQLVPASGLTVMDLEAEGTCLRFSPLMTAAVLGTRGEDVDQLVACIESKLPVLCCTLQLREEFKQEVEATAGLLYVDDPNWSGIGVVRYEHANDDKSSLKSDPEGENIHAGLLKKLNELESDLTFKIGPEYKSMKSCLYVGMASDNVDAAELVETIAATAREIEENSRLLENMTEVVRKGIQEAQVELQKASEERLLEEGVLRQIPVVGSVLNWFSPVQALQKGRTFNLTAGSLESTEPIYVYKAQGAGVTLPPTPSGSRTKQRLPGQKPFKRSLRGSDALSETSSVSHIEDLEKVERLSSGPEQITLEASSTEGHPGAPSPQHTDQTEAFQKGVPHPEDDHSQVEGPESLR
inactive: [1] 0.025 | [2] 0.022 | [3] 0.01 | [4] 0.02 | [5] 0.014

POGK (UniProt Q9P215)
inactive: [1] -0.142 | [2] 0.13 | [3] -0.008 | [4] 0.016 | [5] -0.068

PDE2A (UniProt O00408)
inactive: [1] 0.012 | [2] 0.067 | [3] 0.163 | [4] 0.039 | [5] 0
